EPAC2 antag = blocks human EPAC2 exchange factor; AID 720708; 360,000 compounds, 0.18% hits; EPAC2 GEF exchange of Rap1B-BODIPY-GDP, fluorescence; Q8WZA2; Potency, µM (top dose mostly 114 µM), actives largely listed as inhibitors; also: nearly all actives have a fitted effect of over 45% in size
EPAC2 ag = EPAC2 (human) agonism. Q8WZA2. Potency, µM (highest dose often 154 µM), actives largely listed as activators. 360,000 compounds, 0.079% hits. EPAC2 activation, biochemical qHTS; response scale: 100% = 6.5 mM cAMP response; also: nearly all actives have a fitted effect of over 50% in size
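Readout is BODIPY fluorescence (480 nm excitation, 540 nm emission), which falls as labeled GDP is exchanged off Rap1B. EPAC2 at 100 nM acted on 250 nM RAP1B-BODIPY-GDP with 50 uM GDP present.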
USP1 inh = USP1/UAF1 (human) deubiquitinase inhibition; O94782; recombinant USP1/UAF1, Ub-Rhodamine cleavage fluorescence; Potency, µM (top dose mostly 57.1 µM), usual class: inhibitors; 390,000 compounds, 0.23% hits; also: nearly all actives have a fitted effect of over 60% in size
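Step one: compound is pinned into 1nM USP1/UAF1 in HEPES pH 7.8 buffer with TCEP. Step two: 15 min room-temperature incubation. Step three: Ub-Rho (150nM final) starts cleavage, tracked by fluorescence over six one-minute reads.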
LDHA inh = inhibitors of human lactate dehydrogenase A; AID 1347041; 480,000 compounds, 0.15% hits; activity change, % (values are at about 110 or 230 µM); P00338; purified LDHA, NADH/diaphorase-resazurin fluorescence; active compounds read low; in the data active = activity change below about -30%; inconclusive = mostly about -25% to -30%
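Human LDH5 (2 nM) was incubated with 0.06 mM NADH and 0.2 mM pyruvate for 5 min at room temperature in Tris pH 7.4. Remaining NADH was coupled through diaphorase/resazurin, and resorufin fluorescence was read at 0 and 20 min.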
EPAC1 agonist = EPAC1 (human) agonism; 360,000 compounds, 0.073% hits; O95398; Potency, µM (highest dose often 154 µM), actives largely listed as activators; EPAC1 agonist qHTS, biochemical assay; response scale: 100% = response to 6.5 mM cAMP; also: nearly all actives have a fitted effect of over 60% in size
Target sequence (O95398 whole entry, looked up): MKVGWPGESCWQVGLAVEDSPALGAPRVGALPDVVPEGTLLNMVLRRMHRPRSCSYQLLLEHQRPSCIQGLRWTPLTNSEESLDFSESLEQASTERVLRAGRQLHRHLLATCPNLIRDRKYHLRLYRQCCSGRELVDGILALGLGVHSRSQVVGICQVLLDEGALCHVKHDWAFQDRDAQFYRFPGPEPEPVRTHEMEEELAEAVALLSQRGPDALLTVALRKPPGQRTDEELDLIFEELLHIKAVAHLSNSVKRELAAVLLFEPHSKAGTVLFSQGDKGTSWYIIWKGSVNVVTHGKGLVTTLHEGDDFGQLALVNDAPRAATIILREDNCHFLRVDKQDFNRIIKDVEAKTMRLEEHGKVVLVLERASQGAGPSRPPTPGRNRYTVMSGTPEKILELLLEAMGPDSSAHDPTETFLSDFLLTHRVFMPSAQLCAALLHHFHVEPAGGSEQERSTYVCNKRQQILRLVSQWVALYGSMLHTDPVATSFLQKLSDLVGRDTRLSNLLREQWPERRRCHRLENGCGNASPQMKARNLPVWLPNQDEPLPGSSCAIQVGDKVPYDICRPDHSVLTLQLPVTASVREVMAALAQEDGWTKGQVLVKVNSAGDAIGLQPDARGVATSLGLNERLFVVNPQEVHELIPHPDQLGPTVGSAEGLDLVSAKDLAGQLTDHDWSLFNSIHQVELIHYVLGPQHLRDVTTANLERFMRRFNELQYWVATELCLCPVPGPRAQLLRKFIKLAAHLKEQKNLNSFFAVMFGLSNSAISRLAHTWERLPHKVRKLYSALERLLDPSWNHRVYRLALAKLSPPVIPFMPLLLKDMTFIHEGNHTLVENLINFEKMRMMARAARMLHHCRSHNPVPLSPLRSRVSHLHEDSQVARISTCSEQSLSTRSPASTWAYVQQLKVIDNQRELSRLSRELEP
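Read-out is the fluorescence drop as BODIPY-GDP leaves Rap1B (480 nm excitation, 540 nm emission), recorded every 5 minutes over 30 minutes. Reactions held 100 nM EPAC1, 250 nM Rap1B–BODIPY-GDP and 50 uM GDP, with 6.5 mM cAMP setting full activation.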
EPAC1 antagonist = blocks human EPAC1 exchange factor | O95398 | EPAC1 GEF assay, Rap1b-BODIPY-GDP exchange fluorescence | Potency, µM (series often up to 115 µM), hits mostly inhibitors | 360,000 compounds, 0.14% hits; also: nearly all actives have a fitted effect of over 50% in size
A number is an active result; . = inactive; ? = inconclusive; / = no result shown. Only some compounds are listed: those with a hit (about 0.56% of all), similar ones and a draw of the others. Unless noted, calls follow the shape of the dose curve; as a rule, active = well fitted curve in the direction sought with a large enough effect; inconclusive = small, poorly fitted or top-dose-only effect, or another doubt; inactive = no such curve, though single readings can be large; an effect the other way counts as inactive or inconclusive.

SMILES	EPAC2 antag	EPAC2 ag	USP1 inh	LDHA inh	EPAC1 agonist	EPAC1 antagonist
CCOc1ccc(Oc2ccccc2NC(=O)CN2C(=O)NC3(CCCC3)C2=O)cc1	.	.	.	.	28.2µM	.
O=C1C(=Cc2ccccc2Cl)CCc2ccccc21	35µM	.	/	.	.	?
CC1CCN(c2nc(Cl)nc(Nc3ccc([N+](=O)[O-])cc3)n2)CC1	.	.	.	.	.	.
c1cc(CNc2ccc3c(c2)OCO3)ccn1	.	.	?	.	.	.
CCCOC(=O)c1cccc(Nc2nc(C(=O)OCC)nc3ccccc23)c1	/	/	.	.	/	/
O=C(O)C12CC3CCC(CC(C3)C1)C2	/	/	/	.	/	/
COC(=O)C1(C(F)(F)F)N=C(N2CCOCC2)Oc2c1c(C)nn2-c1ccccc1 (stereo unspecified)	/	/	/	.	/	/
Cc1cccc(C)c1OCC(=O)Nc1ccccc1N1CCCCC1	10µM	.	.	.	.	.
COC(=O)c1sccc1NC(=O)COc1ccc(F)cc1Cl	.	.	.	.	.	.
COC(=O)C1CCN(S(=O)(=O)NCc2ccnc(Oc3ccc(C)c(C)c3)c2)CC1	/	/	/	.	/	/
COc1ccc(C(=O)C[n+]2cc(Br)cc3ccccc32)cc1	/	/	/	.	/	/
CCNc1ccc2noc3c2c1C(=O)c1ccccc1-3	.	89µM	?	.	112µM	.
CCOCCCNC(=O)/C=C/c1ccccc1	/	/	/	.	/	/
COCCOc1nc2c(c(=O)n(C)c(=O)n2C)n1Cc1ccccc1	/	/	/	.	/	/
Cc1sc2nc(C(C)N3CCC(C)CC3)[nH]c(=O)c2c1C (stereo unspecified)	/	/	/	.	/	/
CCOc1ccc(C(=O)NC(C(=O)NOC)C(C)C)cc1 (stereo unspecified)	/	/	/	.	/	/
CCCCn1c(NC(=O)c2ccco2)c(S(=O)(=O)c2ccc(C)cc2)c2nc3ccccc3nc21	.	.	?	.	.	.
O=C(COc1ccc(Br)cc1)Nc1cccc2cccnc12	/	/	.	.	/	/
CCCCn1c(NC(C)=O)c(C#N)c2nc3ccccc3nc21	.	.	.	.	.	.
CC(=O)c1cccc(Nc2nc(-c3ccccc3)nc3ccccc23)c1	.	.	.	.	.	.
COc1cccc(/C=C2\SC(=S)N(NS(=O)(=O)c3ccccc3)C2=O)c1OC	?	.	.	.	.	50.1µM
O=C(N/N=C/c1ccc(OC(=O)c2ccccc2Cl)cc1)c1cc(O)cc(O)c1	.	.	.	.	.	71µM
CC1=NN(c2nc(C)cc(C)n2)C(=O)C1Cc1ccc(Cl)cc1 (stereo unspecified)	/	/	/	-36	/	/
Cc1ccc(NC2=C/C(=N\S(=O)(=O)c3cccs3)c3ccccc3C2=O)c(C)c1	.	.	2µM	.	.	.
Cc1ccc(C(=O)N2CCN(Cc3ccc(F)cc3)CC2)cc1C	/	/	/	.	/	/
SMILES	EPAC2 antag	EPAC2 ag	USP1 inh	LDHA inh	EPAC1 agonist	EPAC1 antagonist
Cc1cc2ccccn2c1C(=O)c1ccccc1F	45µM	.	.	.	.	.
COc1ccc(N2C(=O)[C@@H]3[C@H](C2=O)[C@H]2c4ccccc4C=CN2[C@@H]3C(=O)Nc2ccccc2)cc1	.	.	?	.	.	.
COc1cc(/C=C2\SC(=S)N(NS(=O)(=O)c3ccccc3)C2=O)cc(OC)c1OC	50.1µM	.	.	.	.	?
O=C1c2ccccc2C(=O)c2[nH]c(=O)[nH]c21	.	.	28µM	.	.	.
Cc1ccc(C(=O)c2coc3ccc(O)c(Cl)c23)cc1	?	.	.	.	.	20µM
O=C(NCCc1cccs1)C1CCN(c2ccc(C(F)(F)F)cn2)CC1	/	/	/	-31	/	/
CCCCn1c(=O)[nH]c2nc3cc(N)ccc3nc2c1=O	.	100µM	28µM	.	100µM	.
Nc1ccc2nc3c(=O)n(CCc4ccccc4)c(=O)[nH]c3nc2c1	.	63µM	16µM	.	112µM	.
O=C1NNC(c2ccccc2)=N/C1=C\c1ccco1	.	.	.	.	.	.
Cc1cccc(OCc2nc(C)c(C(=O)Nc3cc(C)ccc3C)s2)c1	/	/	/	-35	/	/
C(C#CCOC/C=C/c1ccccc1)#CCOC/C=C/c1ccccc1	/	/	/	.	/	/
O=C(O)c1ccc(N/N=C/c2ccnc3ccccc23)cc1	.	.	.	-37	.	.
CC(=O)N1CCc2c(sc(NC(=O)CS(=O)(=O)c3ccc(F)cc3)c2C(N)=O)C1	.	.	.	.	126µM	.
O=C(O)CC/C(=C\c1ccc(N2CCCC2)c([N+](=O)[O-])c1)c1nc2ccccc2s1	.	.	.	.	89µM	45µM
CC1(C)CC(=O)C2=C(C1)NC(Nc1nc3ccccc3o1)=NC2c1cccc(Cl)c1 (stereo unspecified)	/	/	/	-30.3	/	/
c1ccc(-n2ncc3c(N4CCN(CCOc5cccc6ccccc56)CC4)ncnc32)cc1	.	.	.	.	.	.
O=C1C2C3C=CC(C3)C2C(=O)N1Cc1ccccc1 (stereo unspecified)	.	.	.	.	.	.
CCOC(=O)COc1ccc2c(=O)c(-c3ccc(Cl)cc3)c(C)oc2c1	/	/	/	.	/	/
Cc1ccc(C(CCN(Cc2ccccc2)C(=O)c2ccco2)c2ccco2)cc1 (stereo unspecified)	?	.	.	.	.	50.1µM
CN=c1scc(C)n1/N=C/c1ccc(O)c(O)c1O	.	.	.	.	.	50µM
CC(NC(=O)CSc1ccc2ccccc2n1)C1CC1 (stereo unspecified)	/	/	/	.	/	/
S=C(NCCC(c1ccccc1)c1ccccc1)Nc1ccccc1	/	/	/	.	/	/
O=C1Cc2ccccc2C(=O)N1CCc1ccccc1	.	.	5.62µM	.	.	?
O=C(N/N=C/CCc1ccccc1)C1CC1	/	/	/	.	/	/
Cc1noc(Cn2c(=O)c3ccccc3n(CC(=O)Nc3ccc(F)cc3F)c2=O)n1	/	/	.	.	/	/
CCCNc1nc(-c2cc(C)n(-c3cc(C)on3)c2C)cs1	/	/	/	.	/	/
